The panel holds about 83,000 compounds, 20% with a hit somewhere; the sample as a whole holds those more often.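 The test compound was applied at a single concentration to cells in 96-well plates for 48 hours, and percent growth was recorded.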 Activity calls are given as the source filed them. The calls were made as follows: active = growth percent below 10; inactive = the rest.

The first assay relates to SF-539 CNS. Kind of assay: NCI-60 one-dose screen, 48 h (100 = growth as untreated, 0 = no growth, -100 = all killed). As to conditions: 10 µM unless noted.
Turning to `O=C1C=CC2(NN=C(c3ccccc3)N2c2cccc(Cl)c2)C(Cl)=C1` (configuration not stated), the growth is 96.8% (inactive).

As for `Cc1ccc(N=C2CSc3nnc(-c4csc5c4CCCC5)n3N2)cc1`, the growth is -2.46% (active). Same read-out and setting: the figure for `Cc1cc(-c2cc(OC(=O)c3ccccc3)ccc2Cl)cc2nnc(Nc3ccc(OCCN4CCCC4)cc3)nc12` is 87.1% (inactive).

In the case of `Cc1cc(O)cc(-c2c(-c3ccnc(-c4cccnc4)c3)cnn2C)c1`, the growth was 42.7% (inactive).

The test system of the next assay is UACC-257 melanoma. Described as above. As to conditions: 10 µM unless noted.
Consider `CCOc1cc2ncc(C#N)c(Nc3ccc(F)c(Cl)c3)c2cc1NC(=O)/C=C/CN(C)C`, for which the growth was -63% (active). For `CCN(CC)CCNC(=O)c1c(C)[nH]c(/C=C2\C(=O)Nc3ccc(F)cc32)c1C`, the growth was -40.4% (active). In the case of `C[C@@H](Oc1cc(-n2cnc3ccc(CN4CCN(C)CC4)cc32)sc1C(N)=O)c1ccccc1C(F)(F)F`, the growth is -25.5% (active). On to `O=C(Cc1ccc(-c2ccc(OCCN3CCOCC3)cc2)cn1)NCc1ccccc1`, for which the growth was 8.49% (active). On the same count and under the same terms, the same measure for `Cc1nc(NC(=O)N2CCC[C@H]2C(N)=O)sc1-c1ccnc(C(C)(C)C(F)(F)F)c1`: 40% (inactive); for `Cc1c(Cn2c(C)nc3c(C(=O)O)cc(N4CCOCC4)cc32)cccc1C(F)(F)F`: 79% (inactive). In the case of `COc1cc2nccc(Oc3ccc(NC(=O)C4(C(=O)Nc5ccc(F)cc5)CC4)cc3)c2cc1OC`, the growth was -12.6% (active). Consider `O=c1[nH]ccc2c(S(=O)(=O)N3CCCNCC3)cccc12`, for which the growth is 99.1% (inactive). Turning to `Cc1ccc(NC(=O)c2ccc(CN3CC[C@H](N(C)C)C3)c(C(F)(F)F)c2)cc1Nc1nccc(-c2cncnc2)n1`, the growth was -74.7% (active). On the same count and under the same terms, the figure for `O=C(Nc1cccc(Cl)c1)Nc1ncc(CCNc2ncnc3ccsc23)s1` is 11.5% (inactive).

Consider `Cn1ccnc1C(=O)/C=C/c1ccc(CC(=O)Nc2ccc(Br)cc2)cc1`, for which the growth was 79.1% (inactive).

With `CNC(=O)c1nn(C)c2c1C(C)(C)Cc1cnc(Nc3ccc(N4CCN(C)CC4)cc3)nc1-2`, the growth was -14.8% (active). For `COc1cccc2cc(-c3nc(C4CCC(C(=O)O)CC4)n4ncnc(N)c34)[nH]c12` (configuration not stated), the growth was -22.8% (active).

Consider `CNc1ncc2cc(-c3cc(NC(=O)NCCC(C)(C)C)c(F)cc3C)c(C)nc2n1`, for which the growth is -10.3% (active). Consider `Cc1cc(C(=O)Nc2cc(Oc3ccc4nc(NC(=O)C5CC5)cn4n3)ccc2C)n(C)n1`, for which the growth is -29% (active). Take `O=C(Cc1ccc(/C=C/C(=O)c2ncc[nH]2)cc1)Nc1ccc(Br)cc1`: the growth was 69.8% (inactive). On to `CNC(=O)c1cccc2cc(Oc3ccnc4cc(OCC5(N)CC5)c(OC)cc34)ccc12`, for which the growth was 90.2% (inactive). On the same count and under the same terms, the figure for `C=CC(=O)Nc1cc2c(Nc3ccc(F)c(Cl)c3)ncnc2cc1OCCCN1CCOCC1` is 35.1% (inactive). For `NC(=O)c1c(OCc2c(F)cc(Br)cc2F)nsc1NC(=O)NCCCCN1CCCC1`, the growth is -80.3% (active). Consider `Cc1[nH]c(/C=C2\C(=O)Nc3ccc(F)cc32)c(C)c1C(=O)NC[C@H](O)CN1CCOCC1`, for which the growth was 42.3% (inactive). The same measure, in the same setting: the figure for `O=C(Nc1cn[nH]c1-c1nc2ccc(CN3CCOCC3)cc2[nH]1)NC1CC1` is 59.7% (inactive); for `O=C1C=CC2(NN=C(c3ccccc3)N2c2cccc(Cl)c2)C(Cl)=C1` (configuration not stated) it is 78.4% (inactive). Consider `Cc1cc(-c2cc(OC(=O)c3ccccc3)ccc2Cl)cc2nnc(Nc3ccc(OCCN4CCCC4)cc3)nc12`, for which the growth was 52.1% (inactive). `Cc1cc(O)cc(-c2c(-c3ccnc(-c4cccnc4)c3)cnn2C)c1`: the growth is 83.1% (inactive).

In another assay the test system is M14 melanoma. The description is as above. As to conditions: 10 µM unless noted.
Turning to `CCOc1cc2ncc(C#N)c(Nc3ccc(F)c(Cl)c3)c2cc1NC(=O)/C=C/CN(C)C`, the growth is -83.1% (active).

Regarding `CCN(CC)CCNC(=O)c1c(C)[nH]c(/C=C2\C(=O)Nc3ccc(F)cc32)c1C`, the growth is -77% (active). On the same count and under the same terms, the figure for `COc1ccc2c(CCC(c3ccccc3)c3ccccc3)c3[n+](cc2c1OC)CCc1cc2c(cc1-3)OCO2` is 2.51% (active); for `C[C@@H](Oc1cc(-n2cnc3ccc(CN4CCN(C)CC4)cc32)sc1C(N)=O)c1ccccc1C(F)(F)F` it is 15.7% (inactive). The same measure, in the same setting: the figure for `CC(C)=CCc1cc2c(cc1O)C1=C(C(=O)C3=C(NCCS3(=O)=O)C1=O)C(C=C(C)C)O2` (configuration not stated) is 3.7% (active); for `CC(N)C(Cc1ccc(Cl)cc1)c1ccc(Cl)cc1` (configuration not stated) it is 47.6% (inactive); for `Clc1nc(Cl)c2ncn(CC#CCn3cnc4c(Cl)nc(Cl)nc43)c2n1` it is 7.78% (active). Same read-out and setting: the same measure for `O=C(Cc1ccc(-c2ccc(OCCN3CCOCC3)cc2)cn1)NCc1ccccc1`: 0.711% (active). In the case of `Cc1nc(NC(=O)N2CCC[C@H]2C(N)=O)sc1-c1ccnc(C(C)(C)C(F)(F)F)c1`, the growth was 41.4% (inactive). On the same count and under the same terms, the same measure for `COc1ccc2c(CCCc3ccc(Cl)cc3Cl)c3[n+](cc2c1OC)CCc1cc2c(cc1-3)OCO2`: -24.5% (active); for `Cc1c(Cn2c(C)nc3c(C(=O)O)cc(N4CCOCC4)cc32)cccc1C(F)(F)F`: 89% (inactive); for `COc1cc2nccc(Oc3ccc(NC(=O)C4(C(=O)Nc5ccc(F)cc5)CC4)cc3)c2cc1OC`: -11.6% (active). Still for that read-out and setting: the same measure for `C=CCCCC(=O)CCC(=O)OCC1O[C@@H](O[C@@H]2C(O)[C@@H](OC(C)=O)C(C)O[C@H]2O[C@H](CC=C)CCCCC)C(O)[C@@H](OC(=O)/C(C)=C/C)[C@@H]1OC(=O)/C=C/c1ccccc1` (some centres not stated): -10.3% (active); for `O=c1[nH]ccc2c(S(=O)(=O)N3CCCNCC3)cccc12`: 88.3% (inactive); for `CC1(C=O)NC(=O)NC1=O` (configuration not stated): 103% (inactive). On the same count and under the same terms, the figure for `Cc1ccc(NC(=O)c2ccc(CN3CC[C@H](N(C)C)C3)c(C(F)(F)F)c2)cc1Nc1nccc(-c2cncnc2)n1` is -61% (active). As to `O=C(Nc1cccc(Cl)c1)Nc1ncc(CCNc2ncnc3ccsc23)s1`, the growth is 10.3% (inactive).

With `Cn1ccnc1C(=O)/C=C/c1ccc(CC(=O)Nc2ccc(Br)cc2)cc1`, the growth is 53.6% (inactive).

Take `CNC(=O)c1nn(C)c2c1C(C)(C)Cc1cnc(Nc3ccc(N4CCN(C)CC4)cc3)nc1-2`: the growth was 12.5% (inactive). On to `COc1cccc2cc(-c3nc(C4CCC(C(=O)O)CC4)n4ncnc(N)c34)[nH]c12` (configuration not stated), for which the growth was 4.34% (active).

`CNc1ncc2cc(-c3cc(NC(=O)NCCC(C)(C)C)c(F)cc3C)c(C)nc2n1`: the growth was -12.4% (active). Still for that read-out and setting: the figure for `Cc1cc(C(=O)Nc2cc(Oc3ccc4nc(NC(=O)C5CC5)cn4n3)ccc2C)n(C)n1` is -8.27% (active); for `O=C(Cc1ccc(/C=C/C(=O)c2ncc[nH]2)cc1)Nc1ccc(Br)cc1` it is 31.4% (inactive); for `CCc1ccc(C2=C(O)C(=O)C(c3ccc(CC)cc3)=C(O)C2=O)cc1` it is 4.98% (active).

As for `CNC(=O)c1cccc2cc(Oc3ccnc4cc(OCC5(N)CC5)c(OC)cc34)ccc12`, the growth was 56.1% (inactive).

Regarding `CCCCN1CCCC[C@@H]1C(=O)N[C@H](C(=O)N(C)[C@H](CCc1nc(C(=O)N[C@@H](Cc2ccccc2)C[C@H](C)C(=O)OC)cs1)C(C)C)C(C)C`, the growth is 49.9% (inactive). Consider `COc1cnc2c(c1)C(=O)c1c-2n(CCCN2CCC(N)CC2)c(=O)c2cc([N+](=O)[O-])ccc12`, for which the growth is 52.9% (inactive). Still for that read-out and setting: the figure for `C=CC(=O)Nc1cc2c(Nc3ccc(F)c(Cl)c3)ncnc2cc1OCCCN1CCOCC1` is -62.3% (active); for `NC(=O)c1c(OCc2c(F)cc(Br)cc2F)nsc1NC(=O)NCCCCN1CCCC1` it is -76.1% (active). For the molecule `CCc1nc2ccc(Cc3ccc(C(=O)NO)cc3)cc2c(=O)n1CCc1ccccc1`, the growth was -63.8% (active). On the same count and under the same terms, the figure for `Cc1cc(N(CCNc2ccnc3cc(Cl)ccc23)Cc2ccc3c(c2)OCO3)nc(N2CCN(C)CC2)n1` is -79.6% (active).

`Cc1ccc2oc(=O)cc(-c3cc(-c4cc5ccccc5oc4=O)nc(N)c3C#N)c2c1`: the growth was 85.7% (inactive). For `Cc1[nH]c(/C=C2\C(=O)Nc3ccc(F)cc32)c(C)c1C(=O)NC[C@H](O)CN1CCOCC1`, the growth was 7.61% (active). Take `O=C(Nc1cn[nH]c1-c1nc2ccc(CN3CCOCC3)cc2[nH]1)NC1CC1`: the growth is 34% (inactive). The same measure, in the same setting: the figure for `O=C1CSC(c2c(F)cccc2Cl)N1NC(=O)C(O)(c1ccccc1)c1ccccc1` (configuration not stated) is 94.5% (inactive). Same read-out and setting: the figure for `O=C1C=CC2(NN=C(c3ccccc3)N2c2cccc(Cl)c2)C(Cl)=C1` (configuration not stated) is 84.7% (inactive); for `Cc1ccc(N=C2CSc3nnc(-c4csc5c4CCCC5)n3N2)cc1` it is 5.9% (active); for `Cc1cc(-c2cc(OC(=O)c3ccccc3)ccc2Cl)cc2nnc(Nc3ccc(OCCN4CCCC4)cc3)nc12` it is -8.09% (active).

For the molecule `Cc1cc(O)cc(-c2c(-c3ccnc(-c4cccnc4)c3)cnn2C)c1`, the growth is 66% (inactive).

For the origin of these results see PubChem BioAssay (NCI).
